CXXC DNA block – inhibitors of human MLL CXXC domain-DNA interaction. Q03164. MLL-CXXC / FITC-HOXA9 DNA fluorescence polarization. Potency, µM (titrated, usually from 115 µM), most hits filed as inhibitors. 290,000 tested, 0.037% active. AID 2662; active = well fitted inhibition curve with a large enough effect in the polarisation, with a control signal flat, not every such curve was filed as active; inconclusive = small, poorly fitted or top-dose-only effect, or effect the other way, or a change in a side signal; inactive = no such curve, though single readings can be large or run the other way; the % refers to the polarisation
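Purified MLL-CXXC (added from a 7 uM solution) was preincubated 5 min at ambient with pinned compounds in 50 mM Tris-HCl pH 7.5, 50 mM NaCl, 1 mM DTT, 0.05% BSA. Fluorescein-labeled HOX-A9 DNA (50 nM solution) followed, 30 min, then polarization read.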
TRPV1 PAM – human TRPV1 potentiation; TRPV1-expressing cells, Fluo-8 calcium influx, capsaicin EC20 potentiation; Q8NER1; 320,000 tested, 0.02% active; AID 540277; potentiation, % at 8.33 µM; in the data active = potentiation above about 80%; inconclusive = between about 30% and that limit
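Fluo-8 calcium influx in TRPV1-expressing cells, kinetic read (ex 480/em 520 nm). Compound added and read 3 min for agonist activity, followed by capsaicin at EC20 final and 2 min further read for enhancement.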
TRPV1 agonist – human TRPV1 agonism. 320,000 tested, 0.19% active. activation, % at 8.33 µM. TRPV1-expressing cells, Fluo-8 calcium influx, agonist mode. Q8NER1; in the data active = activation above about 80%; inconclusive = between about 30% and that limit
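TRPV1-expressing cells were cultured overnight at 35.5C and loaded with Fluo-8 calcium dye for 40 to 90 min at room temperature. After a 10 s baseline, compound was added and calcium influx was read kinetically for 3 min (ex 480/em 520 nm).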
Menin MLL FP FL – menin-MLL binding inhibition, fluorescein peptide; Fluorescence polarization, fluorescein-MLL peptide displacement from menin; FP activity change, % at 61.4 µM; 290,000 tested, under 10 active; AID 1766; active = well fitted curve in the direction sought with a large enough effect in the polarisation, not every such curve was filed as active; inconclusive = small, poorly fitted or top-dose-only effect, or effect the other way, or a change in a side signal; inactive = no such curve, though single readings can be large or run the other way; the % refers to the polarisation
Menin MLL FP TR – menin-MLL binding inhibition, Texas Red mutant peptide | O00255 | Potency, µM (series often up to 61.6 µM), actives largely listed as inhibitors | Menin + Texas Red MLL mutant peptide, fluorescence polarization | 270,000 tested, 0.23% active | AID 1768; active = well fitted inhibition curve with a large enough effect in the polarisation, with a control signal flat, not every such curve was filed as active; inconclusive = small, poorly fitted or top-dose-only effect, or effect the other way, or a change in a side signal; inactive = no such curve, though single readings can be large or run the other way; the % refers to the polarisation
MLL CXXC Fl – disrupts human MLL CXXC domain binding to DNA; Potency, µM (top dose mostly 345 µM), most hits filed as inhibitors; 200 tested, 70% active; MLL CXXC-DNA binding, fluorescein FP; shares compounds with CXXC DNA block; note: nearly all actives have a fitted effect of over 80% in size
MLL CXXC FP-TR – MLL CXXC-DNA interaction inhibition, Texas Red FP. MLL CXXC-DNA binding, Texas Red fluorescence polarization. AID 624161. Potency, µM (highest dose often 345 µM), hits mostly inhibitors. shares compounds with CXXC DNA block. 200 tested, 40% active; note: nearly all actives have a fitted effect of over 75% in size
MLL CXXC HTRF – inhibitors of human MLL CXXC domain-DNA interaction, HTRF format; shares compounds with CXXC DNA block; MLL CXXC-DNA binding, HTRF, biochemical; Potency, µM (highest dose often 172 µM), hits mostly inhibitors; 210 tested, 30% active; note: nearly all actives have a fitted effect of over 80% in size
Large screens that a line does not name were inactive (follow-up assays come after a bar, where shown). Sampled rows, rich in hits. Any-hit rate of the full collection: about 0.32%. Unless noted, calls come from the whole dose curve; as a rule, active = well fitted inhibition curve with a large enough effect; inconclusive = small, poorly fitted or top-dose-only effect; inactive = no such curve, though single readings can be large or run the other way.

O=C(Nc1ccc(C2SCCS2)cc1)c1ccccc1	TRPV1 agonist 86 (no result: Menin MLL FP TR)
O=C(Nc1nnc(CC2=CCCCC2)s1)c1cccs1	none
O=C(C[n+]1ccc(CCSc2ccc(F)cc2)cc1)c1ccccc1	Menin MLL FP FL inconclusive, Menin MLL FP TR 17.8µM
CCc1nnc(NC(=O)Nc2ccc(Cl)cc2)s1	none
CCOc1cc(/C=C2\CCCc3c2nc2ccccc2c3C(=O)O)ccc1OC	TRPV1 agonist 81, Menin MLL FP FL inconclusive, Menin MLL FP TR inconclusive
Cc1cc(C(=O)NNC(=O)c2ccc(C(F)(F)F)cc2)no1	none (no result: Menin MLL FP TR)
O=C(Nc1ccc(Cl)cc1)Nc1nnc(CSCc2ccc(Cl)cc2)s1	Menin MLL FP TR 7.94µM
CS(=O)(=O)N1CCc2cc(C(=O)Nc3ccc(Br)cc3)ccc21	TRPV1 agonist 88, Menin MLL FP TR inconclusive
O=C(Cc1ccc(Cl)cc1)Nc1ccc(NC(=O)c2ccccc2)cc1	Menin MLL FP TR 10µM
C=C(C)c1cccc(C(C)(C)NC(=O)Nc2cccnc2)c1	TRPV1 PAM inconclusive, TRPV1 agonist 98
CC[C@H](C)[C@H](NC(=O)[C@H](Cc1ccc(O)cc1)NC(=O)[C@H](Cc1cnc[nH]1)NC(=O)[C@H](CCCNC(=N)N)NC(=O)[C@H](CC(C)C)NC(=O)[C@H](C)NC(=O)[C@H](CO)NC(=O)[C@H](Cc1ccc(O)cc1)NC(=O)[C@H](Cc1ccc(O)cc1)NC(=O)[C@H](CCCNC(=N)N)NC(=O)[C@H](C)NC(=O)[C@H](CCSC)NC(=O)[C@H](CC(=O)O)NC(=O)[C@H](CCC(=O)O)NC(=O)[C@H](C)NC(=O)[C@@H]1CCCN1)C(=O)N[C@@H](CC(N)=O)C(=O)N[C@@H](CC(C)C)C(=O)N[C@H](C(=O)N[C@H](C(=O)N[C@@H](CCCNC(=N)N)C(=O)N[C@@H](CCC(N)=O)C(=O)N[C@@H](CCCNC(=N)N)C(=O)N[C@@H](Cc1ccc(O)cc1)C(N)=O)[C@@H](C)O)[C@@H](C)CC	none (no result: CXXC DNA block, TRPV1 PAM, TRPV1 agonist)
Cc1ccc(N/C=C(\C2OC(=O)c3ccccc32)[N+](=O)[O-])c(C)c1 (configuration not stated)	none
C/C=C\C1=CCCC1Nc1ncnc2ccc(-c3c(C)noc3C)cc12 (configuration not stated)	none (no result: CXXC DNA block, TRPV1 PAM, TRPV1 agonist)
CCC(=O)N(CCc1ccccc1)Cc1cc2cccc(C)c2[nH]c1=O	TRPV1 agonist 88
COc1ccc(N(C(=O)c2snc(C(N)=O)c2N)C(C(=O)NC2CCCC2)c2ccc(F)cc2)c(OC)c1 (configuration not stated)	none
COc1ccc(-c2cc(=O)c3c(O)cc(O[C@@H]4OC(COC5OC(C)C(O)C(O)[C@@H]5O)C(O)C(O)C4O)cc3o2)cc1 (some centres not stated)	none (no result: CXXC DNA block, TRPV1 PAM, TRPV1 agonist)
CC(C)(C)c1ccc(C(=O)Nc2ccc(Cl)cc2)cc1	TRPV1 agonist 80
O=C1OC(/C(=C\Nc2ccc(F)cc2F)[N+](=O)[O-])c2ccccc21 (configuration not stated)	CXXC DNA block inconclusive | MLL CXXC Fl inactive | MLL CXXC FP-TR 126µM | MLL CXXC HTRF inactive
COc1ccc(Br)cc1CNc1ccc(N2CCOCC2)cc1	Menin MLL FP TR 14µM
COc1ccc(CNc2ccc(N3CCOCC3)cc2)cc1	none
O=C1c2cc(O)cc(O)c2OC[C@@H]1c1ccc(O)c(O)c1	none (no result: CXXC DNA block, TRPV1 PAM, TRPV1 agonist)
CC(C)C(=O)SCCCCCCC(=O)Nc1nc(-c2ccccc2)cs1	none (no result: CXXC DNA block, TRPV1 PAM, TRPV1 agonist)
O=C(Nc1cccc(C(=O)Nc2ccc(S(=O)(=O)O)c3cc(S(=O)(=O)O)cc(S(=O)(=O)O)c23)c1)Nc1cccc(C(=O)Nc2ccc(S(=O)(=O)O)c3cc(S(=O)(=O)O)cc(S(=O)(=O)O)c23)c1	CXXC DNA block 15.8µM, Menin MLL FP FL inconclusive (no result: TRPV1 PAM, TRPV1 agonist) | MLL CXXC Fl 28.3µM | MLL CXXC FP-TR 100µM | MLL CXXC HTRF 38.5µM
CC(C)c1onc(-c2c(Cl)cccc2Cl)c1COc1ccc(/C=C/c2cccc(C(=O)O)c2)c(Cl)c1	Menin MLL FP TR inconclusive (no result: CXXC DNA block, TRPV1 PAM, TRPV1 agonist)
CC(=O)Nc1nc(-c2cccc3ccccc23)cs1	none

From PubChem
